ATXN2 expr inh: Primary qHTS for Inhibitors of ATXN expression; HEK-293 ATXN2-luciferase reporter, luminescence, 24 h; Potency, µM (top dose mostly 57 µM), without a hit: top-dose activity change, negative = inhibition, hits mostly inhibitors; 0.72% of 360,000 active; note: % is set by controls: 0 for no effect and ±100 for the full control effect; nearly all actives have a fitted effect of over 55% in size
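qHTS (up to 57 uM final) was run with 24 h compound exposure of reporter cells at 37 °C. Each well was multiplexed: SteadyGlo luminescence measured ATXN2-luciferase expression after a fluorogenic Gly-Phe-AFC viability readout (25 uM final).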
HT1080 IDH1KD tx: qHTS for induction of synthetic lethality in tumor cells producing 2HG: qHTS for the HT-1080-IDH1KD cell line | HT-1080 IDH1 knockdown viability, ATP luminescence, 48 h | 2% of 360,000 active | Potency, µM (titrated, usually from 46.1 µM), for the others: top-dose activity, negative = toxicity, hits mostly cytotoxic;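 note: 0% = DMSO wells and -100% = cell-free medium wells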
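Luminescent ATP read-out (CellTiter-Glo, 10 min at room temperature) after 48 h compound exposure at 37 °C gave viability of IDH1-knockdown HT-1080 cells. Activity was normalised to DMSO and cell-free wells, then fitted as concentration-response curves.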
HT1080NT lethal: qHTS for induction of synthetic lethality in tumor cells producing 2HG: qHTS for the HT-1080-NT fibrosarcoma cell line; HT-1080-NT fibrosarcoma viability, CellTiter-Glo ATP luminescence, 48 h; AID 686970, 2013; Potency, µM (series often up to 46.1 µM), for inactives: at the highest dose activity, negative = less viability, most hits filed as cytotoxic; 1.6% of 360,000 active;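 note: NT is the 2HG producing partner of a matched IDH1 knockdown line; 0% = DMSO-treated cells and -100% = media-only wells without cells; nearly all actives have a fitted effect of over 55% in size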
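HT-1080-NT; 750 cells/well; 5% FBS RPMI; 48 h compound, 37 degrees C; CellTiter-Glo luminescence; curve fitting and curve-class assignment.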
TGFb SMAD3 inh: qHTS for Inhibitors of TGF-b. Potency, µM (doses to about 46.1 µM), for inactives: at the highest dose activity, negative = inhibition, actives largely listed as inhibitors. 1.2% of 410,000 active. HepG2 CAGA-GFP TGF-b/SMAD3 reporter, GFP fluorescence, 18 h; TGF-beta stimulated, 500 pg/mL final; note: % is set by controls: 0 for no effect and ±100 for the full control effect; nearly all actives have a fitted effect of over 65% in size
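HEPG2 CAGA-GFP cells (1000/well, DMEM with 1% FBS) were pre-incubated 2 h at 37 degrees C, given compound by pin tool, then stimulated with TGF-beta at 500 pg/mL final for 18 h before per-cell GFP fluorescence imaging.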
HepG2 viability: qHTS for Inhibitors of TGF-b: Cytotox Counterscreen; AID 588856, 2011; HepG2 CAGA-GFP viability, ATP luminescence, 18 h; Potency, µM (series often up to 46.1 µM), for the others: at the top dose activity change, negative = cytotoxicity, hits mostly cytotoxic; 0.76% of 410,000 active
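CellTiter-Glo luminescence gave cytotoxicity after 18 hours at 37 degrees C. The cells were HepG2 CAGA-GFP in 1% FBS DMEM, stimulated with 500 pg/mL TGF-beta after compound addition. %Activity was normalised to no-cell wells (complete cell-killing) and DMSO (no toxicity), and curves were fitted and classified.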
S2 tox: Viability Counterscreen for Primary qHTS for Inhibitors of ATXN expression; 0.49% of 400,000 active; Potency, µM (top dose mostly 56.7 µM), usual class: cytotoxic; S2 cells (HEK-293 line with an ATXN2-luciferase reporter) viability, CellTiter-Fluor protease fluorescence, 24 h; AID 651635, 2014; note: nearly all actives have a fitted effect of over 40% in size
* = called active by the depositor; i = inactive; ? = inconclusive; . = no result given; [ ] = another dose, or the depositor's remark. Only some compounds are listed: those with a hit (about 3.8% of all), similar ones and a draw of the others. Calls come from the whole dose curve; as a rule, active = well fitted curve in the direction sought with a large enough effect; inconclusive = small, poorly fitted or top-dose-only effect, or another doubt; inactive = no such curve, though single readings can be large; an effect the other way counts as inactive or inconclusive. Potency is the fitted concentration of half-maximal effect.

SMILES	ATXN2 expr inh	HT1080 IDH1KD tx	HT1080NT lethal	TGFb SMAD3 inh	HepG2 viability	S2 tox
CC(C)(C)n1nc(Cc2cccc3ccccc23)c2c(N)ncnc21	-1%	.	.	14µM*	-19%	?
C[C@@H]1C(c2cccc(Cl)c2)=NN(c2ccccc2)[C@H]1C(=O)N1CCOC1=O	-6%	-13%	-9%	20µM*	-48%	.
COc1ccccc1/C=N/NC(=O)c1cc2c(OC)c(OC)ccc2[nH]1	.	4.1µM*	7.3µM*	-10%	-2%	?
COc1ccc(-c2nc3cccc(C)n3c2Nc2ccc(C)cc2)cc1	.	-26%	-23%	.	.	.
COc1cc2c(cc1OC)CN(C(=O)/C=C/c1cccs1)CC2	?	4.1µM*	7.3µM*	-11%	-50%	?
CCCCOc1ccc(CC(=O)N(C)OC)cc1	.	.	.	26%	4%	.
COc1ccc(C2c3c(n(C)c4ccccc34)C(=O)N2CC(=O)Nc2ccc(Cl)cc2)cc1 (stereo not given)	.	.	.	2.5µM*	-29%	.
CCc1nc2c(OCc3ccc(Cl)cc3Cl)cccn2c1N(C)C(=O)CC(C)C	?	?	26µM*	?	11µM*	i
CC1CCN(CC(=O)Nc2cccc(C(=O)Nc3cccc(C(F)(F)F)c3)c2)CC1	?	23µM*	16µM*	?	-56%	?
Cc1ccc(C(=O)N(Cc2ccco2)Cc2sccc2C)cc1	.	.	.	?	-16%	.
COc1cc(C)c(CN2CCc3nnc(C(C)NC(=O)c4cc(F)ccc4F)n3CC2)cc1C (stereo not given)	.	.	.	.	.	i
CC(C)c1ccc(NC(=O)c2ccc(-c3ccnn3C)c3ccoc23)cc1	?	18µM*	15µM*	24%	-45%	?
CCOC(=O)c1c(NC(=O)/C=C/C(=O)O)sc(C)c1-c1ccc(Cl)cc1	?	23µM*	?	?	18µM*	?
Cc1cc(C)c(CSc2ncnc3nc[nH]c23)c(C)c1	-20%	-2%	-2%	-12%	-15%	i
CC(C)(C)CC(C)(C)N=C1Nc2cc(Cl)c(Cl)cc2NC12C[C@H]1CCC(=O)N3CC[C@@H](C2)[C@@H]13 (stereo not given in full)	?	-6%	-16%	11µM*	13µM*	.
CN(C)c1nc(Cc2ccc(NC(=O)c3ccc4ccccc4c3)cc2)nc(Cl)c1CC(=O)O	-1%	.	.	.	.	.
Cc1noc(C)c1COc1ccc(C(=O)NNC(=O)c2ccccc2)cc1	-3%	15µM*	?	-8%	-5%	i
O=C(C=Cc1ccccc1Cl)c1ccccc1	24%	?	23µM*	-3%	-17%	i
CCN1CCN(C(=O)c2cc(NC(=O)COC)cc3nc(-c4ccncc4)n(C)c23)CC1	.	.	.	.	.	i
COc1ccc(-n2nc3c(N4CCC(C(=O)NCCc5ccccc5C)CC4)nnc(C)c3c2C)cc1	?	-11%	-1%	-20%	-31%	?
COc1cc2c(cc1OC)C(c1cc(-c3cc(Cl)ccc3Cl)oc1C)=NCC2	.	.	.	1%	-27%	.
O=C(O)Cc1cccc(-c2cc(CCCCCCc3ccc(O[C@H]4O[C@H](CO)[C@@H](O)[C@H](O)[C@@H]4O)c(-c4cccc(CC(=O)O)c4)c3)ccc2O[C@H]2O[C@H](CO)[C@@H](O)[C@H](O)[C@@H]2O)c1	5%[0.709 µM]	.	.	.	.	i[0.575 µM]
CN(C)c1ccc(C(=C2C=CC(=[N+](C)C)C=C2)c2ccc(N(C)C)cc2)cc1	7.7µM*	.	.	?	-93%	18µM*
CCn1c(=N)n(CC(O)COc2ccccc2)c2ccccc21 (stereo not given)	-19%	.	.	32%	-16%	i
CC(Nc1cccc2ccccc12)C(=O)N/N=C/c1ccccn1 (stereo not given)	-36%	7.1µM*	14µM*	?	-22%	i
SMILES	ATXN2 expr inh	HT1080 IDH1KD tx	HT1080NT lethal	TGFb SMAD3 inh	HepG2 viability	S2 tox
C=C1C=C(C(F)F)n2ncc(C(=O)NCc3ccc(F)cc3)c2N1	.	.	.	2%	4%	.
CN(C)c1ccc(CNC(=O)c2cccn2-c2nnc(N3CCCCC3)s2)cc1	-16%	.	.	-23%	-5%	i
O=C(CCCn1c(=O)c2ccccc2n(Cc2ccccc2)c1=O)NCc1ccco1	-6%	?	?	8%	0%	i
Cn1cc(C2=C(c3c4n(c5ccccc35)CCC(CN)C4)C(=O)NC2=O)c2ccccc21 (stereo not given)	24µM*	.	.	.	.	.
CCC1CN(CC(=O)N(C)Cc2nc3ccccc3[nH]2)Cc2cc(OC)ccc2O1 (stereo not given)	.	.	.	.	.	i
Cc1ccc2c(/C=C/c3ccc(N(C)C)cc3)ccnc2c1	.	.	.	?	-33%	.
CCCCN(C)CC(O)Cn1cc(/C=C/C(=O)c2ccc(C)cc2)c2ccccc21 (stereo not given)	.	?	?	18µM*	13µM*	.
BrC(=C\c1ccccc1)/C=N/n1cnnc1	.	21µM*	16µM*	26%	2%	?
COc1cc(-c2noc(C)c2C#Cc2ccc(N)cc2)cc(OC)c1OC	1%	0.65µM*	0.82µM*	10µM*	0%	?
O=C(O)/C=C/c1ccc2ccccc2c1	.	.	.	19%	-2%	.

Compound activity: PubChem BioAssay, National Center for Advancing Translational Sciences (NCATS)
